# Measurements from PubChem BioAssay (NCATS).
# Inconclusive results are not listed. Activity calls are given as the source filed them. Calls come from the whole dose curve; as a rule, active = well fitted inhibition curve with a large enough effect; inconclusive = small, poorly fitted or top-dose-only effect; inactive = flat fitted curve, though single readings scatter.
# System: Zika virus NS2B-NS3 protease
# Assay: Primary screen GU AMC qHTS for Zika virus inhibitors (AID 1347154);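 note: 0% = no-inhibitor control and -100% = no-enzyme control; nearly all actives have a fitted effect of over 70% in size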
# Details: Zika NS2B-NS3 unlinked protease, AMC fluorogenic substrate; series mostly up to 54.1 µM; activity change, negative = inhibition: at the top concentration
# In short: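 Unlinked Zika NS2B hydrophilic domain–NS3 protease complex at 25 nM in 10 mM Tris-HCl pH 8.0, 0.01% Tween 20, with an AMC peptide substrate. Fluorescence change (340/450 nm) over 15 min at room temperature, normalized to controls, fitted to 4-parameter Hill.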
Structure (SMILES),"activity change, negative = inhibition",Potency
O=[N+]([O-])c1cccc(S(=O)(=O)NCCNS(=O)(=O)c2cccc([N+](=O)[O-])c2)c1,-2.57% (inactive),
CC1(C)OC[C@@H]2O[C@@]3(C(=O)O)OC(C)(C)O[C@H]3[C@@H]2O1,-6.76% (inactive),
CC(C)Nc1cccnc1N1CCN(C(=O)c2cc3cc(NS(C)(=O)=O)ccc3[nH]2)CC1,2.56% (inactive),
CC(C)(C)CC(C)(C)c1ccc(O)c(-n2nc3ccccc3n2)c1,-12.4% (inactive),
CC(=O)N[C@@H](CCC(=O)O)C(=O)O,-0.444% (inactive),
CN1CCN(C2=Nc3cc(F)ccc3Cc3ccccc32)CC1,,inactive
Cc1ccc(O)c([C@H](CCN(C(C)C)C(C)C)c2ccccc2)c1,4.1% (inactive),
CC1=C(C(=O)O)N2C(=O)[C@@H](NC(=O)[C@H](N)c3ccccc3)[C@H]2SC1,0.758% (inactive),
Cl/C(=C\n1cncn1)c1ccc(Cl)cc1Cl,,inactive
CCOc1ccccc1C(N)=O,0.723% (inactive),
c1ccc(CC2=NCCN2)cc1,-3.38% (inactive),
CCCc1ncc(C[n+]2ccccc2C)c(N)n1,-2.9% (inactive),
Oc1ccccc1C=NCc1ccccc1,1.53% (inactive),
Cc1cccc(C)c1NC(=O)c1ccccc1C(=O)O,-4.8% (inactive),
Cc1cccc(C)c1NC(=O)CN1CCCC1,-0.315% (inactive),
COc1ccc(C(=O)c2ccccc2O)c(O)c1,-9.62% (inactive),
CCC(Cc1c(I)cc(I)c(N)c1I)C(=O)O (centres undefined),-8.93% (inactive),
CCN(CC)CCOC(=O)C1(c2ccccc2)CCCC1,-4.81% (inactive),
NC(=O)C1(N2CCCCC2)CCN(CCCC(=O)c2ccc(F)cc2)CC1,1.25% (inactive),
COc1ccc(C(Cl)=C(c2ccc(OC)cc2)c2ccc(OC)cc2)cc1,-10.8% (inactive),

Structure (SMILES),"activity change, negative = inhibition",Potency
FC1(F)C(F)(F)C(F)(F)C2(F)C(F)(F)C(F)(F)C(F)(F)C(F)(F)C2(F)C1(F)F (centres undefined),-14.9% (inactive),
COc1ccc(CCN(C)CCCN2CCc3cc(OC)c(OC)cc3CC2=O)cc1OC,,inactive
COc1ccccc1N1CCN(CCCCNC(=O)c2ccc(-c3ccc(C(C)=O)cc3)cc2)CC1,,inactive
O=S(=O)(O)c1ccc(O)cc1,4.73% (inactive),
CC(=O)Nc1ccc(OC(=O)c2ccccc2OC(C)=O)cc1,5.47% (inactive),
Cc1nc(-c2ccc(Cl)cc2)oc1COC(C)(C)C(=O)O,-7.55% (inactive),
CCCCCCCCOc1ccc(C(=O)c2ccccc2)c(O)c1,-1.64% (inactive),
CCCCC(CC)COC(=O)c1ccc(N(C)C)cc1 (centres undefined),-14.6% (inactive),
OC[C@H]1O[C@@H](Oc2ccc(O)cc2)[C@H](O)[C@@H](O)[C@@H]1O,-0.61% (inactive),
CCN(CC)CCOC(=O)C(Cc1cccc2ccccc12)CC1CCCO1 (centres undefined),-0.791% (inactive),
CCCCN1C[C@H](O)[C@@H](O)[C@H](O)[C@H]1CO,5.37% (inactive),
CCOC(=O)Nc1ccc2c(c1)N(C(=O)CCN1CCOCC1)c1ccccc1S2,0.0408% (inactive),
C[C@H]1[C@H]2CC[C@H]3[C@@H]4CC=C5C[C@@H](N(C)C)CC[C@]5(C)[C@H]4CC[C@]23CN1C,3.6% (inactive),
CC(C(=O)O)c1cccc(Oc2ccccc2)c1 (centres undefined),13.3% (inactive),
CCCN(CCC)S(=O)(=O)c1ccc(C(=O)O)cc1,11.9% (inactive),
CC(=O)OC[C@H]1O[C@@H](n2ncc(=O)[nH]c2=O)[C@H](OC(C)=O)[C@@H]1OC(C)=O,5.5% (inactive),
CCCCCCCCNC(C)C(O)c1ccc(SC(C)C)cc1 (centres undefined),-11.8% (inactive),
COc1cc(C)nc(-n2nc(C)cc2OC)n1,-2.4% (inactive),
O=C1c2cccc3c2[C@H](CCC3)CN1[C@@H]1CN2CCC1CC2,-4.94% (inactive),
